Tests used:
[1] = system: Vero E6 infected with SARS-CoV-2; assay: morphology score (similarity to uninfected cells); higher = more like uninfected cells; details: 24 h
[2] = system: Vero E6 infected with SARS-CoV-2; assay: SARS-CoV-2 infection rate relative to infected DMSO; higher = more infection, active = 60 or less; details: 24 h
[3] = system: Vero E6 infected with SARS-CoV-2; assay: inhibition of SARS-CoV-2 cytopathic effect; higher = more antiviral protection, active = above 15; details: 48 h

Nc1nc(NC[C@H]2CC[C@H](CNS(=O)(=O)c3cccc4ccccc34)CC2)nc2ccccc12 (0.833333 µM)
morphology score [1]: -0.0427
SARS-CoV-2 infection rate [2]: 93.5% (inactive)

CCCNC(=O)N1N=C(c2ccc(N)cc2)c2cc3c(cc2C1C)OCO3 (stereo not given)
inhibition of SARS-CoV-2 cytopathic effect ([3]; 1 nM): -4.65% (inactive)
inhibition of SARS-CoV-2 cytopathic effect ([3]; 8.33 nM): -0.41% (inactive)
inhibition of SARS-CoV-2 cytopathic effect ([3]; 100 nM): 1.6% (inactive)
inhibition of SARS-CoV-2 cytopathic effect ([3]; 833.33 nM): 0.9% (inactive)
inhibition of SARS-CoV-2 cytopathic effect ([3]; 10000 nM): 4.48% (inactive)

Cc1cc(C)cc(NC(=O)Cc2ccc(OC(C)(C)C(=O)O)cc2)c1 [efaproxiral] (10 µM)
morphology score [1]: -0.103
SARS-CoV-2 infection rate [2]: 107% (inactive)

C[N+]1(C)CCCC(OC(=O)C(O)(c2ccccc2)c2ccccc2)C1 (stereo not given) [mepenzolate]
inhibition of SARS-CoV-2 cytopathic effect ([3]; 1 nM): -0.21% (inactive)
inhibition of SARS-CoV-2 cytopathic effect ([3]; 8.33 nM): -0.16% (inactive)
inhibition of SARS-CoV-2 cytopathic effect ([3]; 100 nM): -3.53% (inactive)
inhibition of SARS-CoV-2 cytopathic effect ([3]; 833.33 nM): 0.26% (inactive)
inhibition of SARS-CoV-2 cytopathic effect ([3]; 10000 nM): 0.49% (inactive)

COc1cc(C(=O)NC2CCN(C)CC2)c(F)cc1Nc1ncc2c(n1)N(C1CCCC1)CC(F)(F)C(=O)N2C (0.833333 µM)
morphology score [1]: -0.193
SARS-CoV-2 infection rate [2]: 100% (inactive)

COCCCOc1ccnc(C[S+]([O-])c2nc3ccccc3[nH]2)c1C (stereo not given) [rabeprazole]
inhibition of SARS-CoV-2 cytopathic effect ([3]; 1 nM): -0.56% (inactive)
inhibition of SARS-CoV-2 cytopathic effect ([3]; 8.33 nM): -0.31% (inactive)
inhibition of SARS-CoV-2 cytopathic effect ([3]; 100 nM): 2.14% (inactive)

O=S(=O)(O)c1ccc(-c2c3nc(c(-c4ccc(S(=O)(=O)O)cc4)c4ccc([nH]4)c(-c4ccc(S(=O)(=O)O)cc4)c4nc(c(-c5ccc(S(=O)(=O)O)cc5)c5ccc2[nH]5)C=C4)C=C3)cc1 (10 µM)
morphology score [1]: -0.0273
SARS-CoV-2 infection rate [2]: 102% (inactive)

COc1cc2c(cc1O)C(CCc1ccc(Cl)cc1)N(C)CC2 (stereo not given)
inhibition of SARS-CoV-2 cytopathic effect ([3]; 1 nM): 0.21% (inactive)
inhibition of SARS-CoV-2 cytopathic effect ([3]; 8.33 nM): 2.27% (inactive)
inhibition of SARS-CoV-2 cytopathic effect ([3]; 100 nM): 0.29% (inactive)
inhibition of SARS-CoV-2 cytopathic effect ([3]; 833.33 nM): 0% (inactive)
inhibition of SARS-CoV-2 cytopathic effect ([3]; 10000 nM): 0.49% (inactive)

CCCCC(=O)OCC(=O)[C@]1(O)Cc2c(O)c3c(c(O)c2[C@@H](O[C@H]2C[C@H](NC(=O)C(F)(F)F)[C@H](O)[C@H](C)O2)C1)C(=O)c1c(OC)cccc1C3=O [valrubicin]
inhibition of SARS-CoV-2 cytopathic effect ([3]; 1 nM): -0.61% (inactive)
inhibition of SARS-CoV-2 cytopathic effect ([3]; 8.33 nM): 0.16% (inactive)
inhibition of SARS-CoV-2 cytopathic effect ([3]; 100 nM): -0.18% (inactive)
inhibition of SARS-CoV-2 cytopathic effect ([3]; 833.33 nM): 0.06% (inactive)
inhibition of SARS-CoV-2 cytopathic effect ([3]; 10000 nM): -1.25% (inactive)

O=C(c1ccc(F)cc1)C1CCN(CCCCc2ccccc2)CC1 [4-(4-fluorobenzoyl)-1-(4-phenylbutyl)-piperidine] (10 µM)
morphology score [1]: -0.00104
SARS-CoV-2 infection rate [2]: 110% (inactive)

Sc1nc2ccccc2s1 [benzo[d]thiazole-2(3H)-thione]
inhibition of SARS-CoV-2 cytopathic effect ([3]; 1 nM): -1.3% (inactive)
inhibition of SARS-CoV-2 cytopathic effect ([3]; 8.33 nM): 0.55% (inactive)
inhibition of SARS-CoV-2 cytopathic effect ([3]; 100 nM): -0.47% (inactive)

COc1cccc(C=NCCN=Cc2cccc(OC)c2[O-])c1[O-].[Cl-].[Mn+3] (10 µM)
morphology score [1]: -0.0731
SARS-CoV-2 infection rate [2]: 95% (inactive)

CCOC(=O)[C@@H](N)CCC(=O)N[C@@H](CSCc1ccccc1)C(=O)N[C@@H](C(=O)OCC)c1ccccc1 [ezatiostat]
inhibition of SARS-CoV-2 cytopathic effect ([3]; 1 nM): -0.49% (inactive)
inhibition of SARS-CoV-2 cytopathic effect ([3]; 8.33 nM): 0.28% (inactive)
inhibition of SARS-CoV-2 cytopathic effect ([3]; 100 nM): 1.7% (inactive)
inhibition of SARS-CoV-2 cytopathic effect ([3]; 833.33 nM): 2.71% (inactive)
inhibition of SARS-CoV-2 cytopathic effect ([3]; 10000 nM): 0.41% (inactive)

NCCCC[C@H](NC(=O)[C@@H]1CCCN1C(=O)[C@@H]1CSSC[C@H](NC(=O)CNC(=O)CNC(=O)CN)C(=O)N[C@@H](Cc2ccc(O)cc2)C(=O)N[C@@H](Cc2ccccc2)C(=O)N[C@@H](CCC(N)=O)C(=O)N[C@@H](CC(N)=O)C(=O)N1)C(=O)NCC(N)=O [terlipressin]
inhibition of SARS-CoV-2 cytopathic effect ([3]; 1 nM): 2.67% (inactive)
inhibition of SARS-CoV-2 cytopathic effect ([3]; 8.33 nM): 0.07% (inactive)
inhibition of SARS-CoV-2 cytopathic effect ([3]; 100 nM): 0.5% (inactive)
inhibition of SARS-CoV-2 cytopathic effect ([3]; 833.33 nM): -0.07% (inactive)
inhibition of SARS-CoV-2 cytopathic effect ([3]; 10000 nM): 0.72% (inactive)

CC[C@H](/C=C/[C@@H](C)[C@H]1CC[C@H]2[C@@H]3CC=C4C[C@@H](O)CC[C@]4(C)[C@H]3CC[C@]12C)C(C)C [Stigmasterol (Stigmasterin)]
inhibition of SARS-CoV-2 cytopathic effect ([3]; 1 nM): 0.05% (inactive)
inhibition of SARS-CoV-2 cytopathic effect ([3]; 8.33 nM): -0.75% (inactive)
inhibition of SARS-CoV-2 cytopathic effect ([3]; 100 nM): 0.44% (inactive)
inhibition of SARS-CoV-2 cytopathic effect ([3]; 833.33 nM): 0.29% (inactive)
inhibition of SARS-CoV-2 cytopathic effect ([3]; 10000 nM): -0.01% (inactive)

CNC(=O)c1ccc(N2C(=S)N(c3cnc(C#N)c(C(F)(F)F)c3)C(=O)C23CCC3)cc1F [apalutamide]
inhibition of SARS-CoV-2 cytopathic effect ([3]; 1 nM): 0.94% (inactive)
inhibition of SARS-CoV-2 cytopathic effect ([3]; 8.33 nM): 1.02% (inactive)
inhibition of SARS-CoV-2 cytopathic effect ([3]; 100 nM): 1.33% (inactive)
inhibition of SARS-CoV-2 cytopathic effect ([3]; 833.33 nM): 0.68% (inactive)
inhibition of SARS-CoV-2 cytopathic effect ([3]; 10000 nM): 1.02% (inactive)

CNC[C@@H]1CC[C@@H](N)[C@@H](O[C@H]2[C@H](O)[C@@H](O[C@H]3OC[C@](C)(O)[C@H](NC)[C@H]3O)[C@H](N)C[C@@H]2N)O1 [micronomicin] (10 µM)
morphology score [1]: 0.0697
SARS-CoV-2 infection rate [2]: 96% (inactive)

Cc1cc2ncc(C(=O)NCC(C)(C)NCC(=O)N3CCC[C@H]3C#N)cn2n1 [anagliptin]
inhibition of SARS-CoV-2 cytopathic effect ([3]; 1 nM): -0.17% (inactive)
inhibition of SARS-CoV-2 cytopathic effect ([3]; 8.33 nM): -0.56% (inactive)
inhibition of SARS-CoV-2 cytopathic effect ([3]; 100 nM): -0.23% (inactive)
inhibition of SARS-CoV-2 cytopathic effect ([3]; 833.33 nM): 0.84% (inactive)
inhibition of SARS-CoV-2 cytopathic effect ([3]; 10000 nM): 0.07% (inactive)

— the supplement of paper PMC13380429
